Growth inhibition data for 40 compounds are collected here from PubChem BioAssay (NCI).

Structures are written as SMILES. Compounds without any hit were thinned out: in the full panel of roughly 79,000, 15% have a hit. Unmarked numbers belong to inactive results. Calls of active or inactive are those of the source. Rule as the data show it: active = growth inhibition above about 70%; inactive = the rest.

The assay in a line: NCI Yeast Anticancer Drug Screen. Data for the sgs1 mgt1 strain (AID 161).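 Also: 0% = growth of cultures given vehicle only.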 The following applies: S. cerevisiae sgs1 mgt1 strain, at 50.0 µM, stronger effect = higher value. Summed up:
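Genetically altered yeast, compound exposure, growth inhibition relative to vehicle.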
As to `NC(=O)Nc1ccc(Cl)cc1[N+](=O)[O-]`, the growth inhibition is 17.6%.
Consider `CCCCCCCCCCCCCCCCS(=O)(=O)N/N=C/c1ccccc1O`, for which the growth inhibition is 30.2%.
Turning to `CCCCOC(=O)c1cc2ccccc2oc1=O`, the growth inhibition was 25.1%.
`O=C1O/C(=C(/Cl)c2cccc3ccccc23)c2ccccc21`: the growth inhibition was -38.4%.
Regarding `CC1(c2ccc(Cl)cc2)NC(=O)NC1=O` (stereo not given), the growth inhibition was -7.65%.
Take `CCCCCCCCCC(=O)N/N=C/c1ccco1`: the growth inhibition is 63%.
On to `Cc1ccc(C(C)C)c(OC2OC(C(=O)O)C(O)C(O)C2O)c1` (stereo not given), for which the growth inhibition is -9%.
With `Cc1ccc(OS(=O)Nc2cccc(N)c2)cc1` (stereo not given), the growth inhibition was -13.9%.
Regarding `CCCCC1C(=O)N=C2C=CC=CN2C1=O` (stereo not given), the growth inhibition was -5.75%.
Turning to `NC(=O)NC(=O)OCCOC(=O)NC(N)=O`, the growth inhibition was -13.3%.
For `CSc1nc2ncnc(N(C)C)c2[nH]1`, the growth inhibition was -8.5%.
Regarding `Nc1ccc(C(=O)NN2C(=O)C(Cl)C2c2cc(Br)ccc2O)cc1` (stereo not given), the growth inhibition was 30.7%.
In the case of `Cc1cc(=O)c2cc(-c3ccccc3)ccc2[nH]1`, the growth inhibition is -13.4%.
In the case of `CCN(CC)C(=O)C1CCN(CCC(=O)Nc2ccccc2)CC1`, the growth inhibition was 12.9%.
With `Cc1cc(C)c(CC(=O)NCC(=O)NN)c(C)c1`, the growth inhibition is -17.1%.
For `CCC/C=C/c1cc2c(cc1O)CC[C@@H]1[C@@H]2CC[C@]2(C)[C@@H](O)CC[C@@H]12`, the growth inhibition was 45.6%.
On to `COc1ccccc1NC(=O)CC(C)=O`, for which the growth inhibition was 7.8%.
Take `CO[C@@H]1[C@@H](OC2OC(C)C(OC3CC(C)(O)C(OC(=O)CC(C)C)C(C)O3)C(N(C)C)C2O)[C@@H](CC=O)C[C@@H](C)C(=O)/C=C/C2O[C@H]2C[C@@H](C)OC(=O)C[C@H]1OC(C)=O` (stereo not given in full): the growth inhibition was 4.75%.
`NSC(=S)NCc1ccco1`: the growth inhibition is 7.75%.
The figure for `Cc1ccc(NC(=O)Oc2ccc(Br)cc2)c([N+](=O)[O-])c1` is 16.3%; for `CCOC(=O)C(CC[C@@H]1N[C@H](C(N)=O)Cc2c1[nH]c1ccccc21)C(=O)OCC` it is 5.3%.
For `Cn1cnc2ncnc(Nc3ccc(Cl)cc3)c21`, the growth inhibition was 4%.
Regarding `O=C1c2ccsc2C(=O)c2sc(CO)cc21`, the growth inhibition was 91% (active).
For `CN(C)CC(CN(C)C)C(=O)c1ccc(OC2OC(CO)C(O)C(O)C2O)cc1` (stereo not given), the growth inhibition is -18.4%.
Consider `Cn1c(N)c(NC(=O)CC#N)c(=O)n(C)c1=O`, for which the growth inhibition is 27.3%.
In the case of `COc1cc(CNC(=S)CCCCCCCCCCC(C)C)ccc1O`, the growth inhibition is -4.5%.
As for `Cn1c2c(c(=O)c3c4[nH]c5c(c(=O)c4ccc31)CCCC5)CCCC2`, the growth inhibition was -15.1%.
For `C1=Cc2ccccc2Nc2ccccc21`, the growth inhibition was -10.8%.
For the compound `c1ccc2c(c1)cc1n2CC2CN=NC12` (stereo not given), the growth inhibition is -27.4%.
For the compound `Cc1sc2nc3n(c(=O)c2c1C)N=C(c1ccc([N+](=O)[O-])cc1)CS3`, the growth inhibition is -10.1%.
With `CC12CCC(Cl)(CC1O)C2(C)C` (stereo not given), the growth inhibition is 1.15%.
For the compound `COc1ccc(CC(=O)NCCc2ccc(OC)c(OC)c2OC)cc1`, the growth inhibition is -30%.
As for `COc1cc2c(c3[nH]cc(C(=O)O)c(=O)c13)NC(=O)CS2`, the growth inhibition is -16.9%.
For `COc1ccc(-c2c3c(n(C4OC(COC(C)=O)C(OC(C)=O)C(OC(C)=O)C4OC(C)=O)c(=S)c2C#N)CCCC3)cc1` (stereo not given), the growth inhibition was 3.4%.
The figure for `CC(=O)OC1CC2C(C)(CCC3C2(C)CCC2(C)C4CC(C)(C)CCC4(C)CCC32C)C1C` (stereo not given) is -7.5%.
Under `CC(=O)OC1C=CCC2C(=O)C3=C(C(=O)c4ccccc4C3=O)C(=O)C12` (stereo not given) stands 28%.
Under `COc1ccc(N)cc1CO` stands -15.3%; under `O=C1NC(=NC2CCCCC2)C2(CCN(CCCC3(c4ccc(F)cc4)OCCO3)CC2)N1c1ccccc1`, -6.3%.
Consider `COC(=O)/C=C1\CCC2C3CC=C4C=C(N5CCCC5)CCC4(C)C3C(=O)CC12C` (stereo not given), for which the growth inhibition was 18.6%.
Consider `O=C(C[n+]1ccccc1CCCO)c1ccc(F)cc1`, for which the growth inhibition is 4.6%.
